Measured values taken from PubChem BioAssay AID720597 (Broad Institute, 2013).
Measured potencies and affinities stand elsewhere. Unmarked numbers belong to inactive results.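 Rule for the calls: active = fitted half-maximal dose no more than twice the top valid tested dose, for compounds that lower signal; inconclusive = fit invalid, or curve flat with activity between -70 and -30; inactive = potency past limit, curve flat within ±30, or signal increasing.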

Biological target: NAD-dependent protein deacylase sirtuin-5, mitochondrial (Homo sapiens) (UniProt Q9NXA8)
Test: blockers of sirtuin-5 peptide desuccinylation – biochemical, fluorescence imaging, cherry-pick, set 6, dose response (AID 720597);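 note: lower AMC signal can also come from blocking the trypsin step; 0% = median of neutral control wells and -100% = median of positive control wells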
Settings: Purified SirT5, succinyl-peptide-AMC/trypsin fluorescence; series mostly up to 15 µM; activity change, negative = inhibition: at the top concentration

Sequence of NAD-dependent protein deacylase sirtuin-5, mitochondrial (Homo sapiens) (Q9NXA8 whole entry, looked up): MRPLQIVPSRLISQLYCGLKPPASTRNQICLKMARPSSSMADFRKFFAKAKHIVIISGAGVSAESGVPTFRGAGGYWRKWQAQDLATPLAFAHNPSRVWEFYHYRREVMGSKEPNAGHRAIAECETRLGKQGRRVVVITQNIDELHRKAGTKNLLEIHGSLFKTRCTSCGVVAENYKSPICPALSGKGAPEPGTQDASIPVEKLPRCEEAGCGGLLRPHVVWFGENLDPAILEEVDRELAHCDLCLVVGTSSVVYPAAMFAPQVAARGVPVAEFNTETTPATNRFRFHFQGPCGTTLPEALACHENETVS

Row | Structure (SMILES) | activity change, negative = inhibition
1 | COc1ccccc1S(=O)(=O)N(C)C[C@H]1Oc2cc(C#CCC3CCCC3)ccc2S(=O)(=O)N([C@@H](C)CO)C[C@@H]1C | 0.417%
2 | Cc1ccc(-c2ccc3c(c2)O[C@@H](CN(C)Cc2ccccc2)[C@@H](C)CN([C@@H](C)CO)S3(=O)=O)cc1 | -12.1%
3 | C/C=C/c1ccc([C@@H]2[C@H](CO)N(CC3CC3)C23CN(S(=O)(=O)CC)C3)cc1 | 1.88%
4 | C[C@@H]1CN([C@@H](C)CO)C(=O)c2cccc(NS(=O)(=O)c3ccc(F)cc3)c2O[C@H]1CN(C)C(=O)Nc1ccccc1 | -19.6%
5 | COc1ccc(C#Cc2ccc([C@H]3[C@@H](CO)N4C(=O)CN(C(=O)c5cccnc5)C[C@@H]34)cc2)cc1 | 7.65%
6 | COc1ccc(C#Cc2ccc([C@H]3[C@H]4CN(C(=O)c5cccnc5)CC(=O)N4[C@H]3CO)cc2)cc1 | -7.27%
7 | C[C@@H]1CN([C@@H](C)CO)S(=O)(=O)c2ccc(/C=C/c3ccccc3)cc2O[C@@H]1CN(C)C(=O)Nc1cc(F)ccc1F | -20.6%
8 | COc1cccc(NC(=O)N2CC(=O)N3[C@H](C2)[C@H](c2ccc(C#CCC4CCCC4)cc2)[C@@H]3CO)c1 | -16.2% [at 16 µM]
9 | COc1ccc(NC(=O)Nc2ccc3c(c2)C(=O)N([C@@H](C)CO)C[C@H](C)[C@H](CN(C)Cc2ccc(Cl)c(Cl)c2)O3)cc1 | -4.73%
10 | C[C@H]1CN([C@@H](C)CO)S(=O)(=O)c2ccc(-c3cccc(F)c3)cc2O[C@H]1CN(C)S(=O)(=O)c1ccc(F)cc1 | 7.74%
11 | O=C(NC1CCCC1)N1CCCCN2[C@H](C1)[C@H](c1ccc(/C=C/c3ccccc3)cc1)[C@@H]2CO | -2.21%
12 | C[C@@H]1CN([C@@H](C)CO)C(=O)c2cc(-c3cccc(F)c3)cnc2O[C@H]1CN(C)C(=O)Nc1cc(F)ccc1F | -1.1%
